Experimental data reported in PubChem BioAssay AID720649 (The Scripps Research Institute Molecular Screening Center, 2013).
Some of the results follow. Active and inactive are the calls of the source. No rule for the calls is given here.

Test: TO-PRO-1 dye complex inhibitors on d(CAG) DNA, dose response, counter-screen, biochemical, fluorescence, late stage (AID 720649)
Conditions: d(CAG) DNA duplex TO-PRO-1 dye displacement

SMILES: O=C1CC(=O)N(Cc2ccccc2)C(=O)N1CCCCCCN1C(=O)CC(=O)N(Cc2ccccc2)C1=O
- IC50: 6.7 µM (active)
